Bioassay records: PubChem, Center for Chemical Genomics, University of Michigan
CDC25B CDK2 inh: human CDC25B-CDK2/CyclinA binding inhibition. HTRF CDC25B-CDK2/CyclinA binding, anti-His/anti-Flag; hits give high values. 94,000 compounds, 0.72% hits. P30305+P24941. z-score (concentration not given with the values); in the data active = z-score above about 3.2
TAR Tat displ: HIV-1 TAR-Tat binding disruption. HIV-1 TAR RNA, Tat peptide displacement FRET; hits give high values. 100,000 compounds, 0.6% hits. z-score (no concentration beside the values). AID 1259389; active = z-score of 3 or more in at least 2 runs
Active calls of the source: *; x = no result shown. Most compounds without a hit are left out; they make up all but 0.93% or so of the library.

SMILES	CDC25B CDK2 inh	TAR Tat displ
COc1ccc(Br)cc1C1CC(=O)N2CN(c3ccccc3OC)CSC2=C1C#N (stereo not given)	6.19*	0.32
CC(=O)NC1=NN(C(C)=O)C(c2cc(Br)ccc2OCCOc2ccccc2)S1 (stereo not given)	-2.6	0.19
Cc1cc(C)c(-c2c(NCCCOC(C)C)c(=O)c2=O)cc1C	x	1.42
CC1(C)CC(=O)c2c(oc3ccc(NS(=O)(=O)c4ccc(Br)cc4)cc23)C1	-0.39	-0.3
COc1ccc(C(=O)Nc2cc(C#N)c3sc4ccccc4n3c2=O)cc1OC	0.29	0.11
Cc1ncc(CCCCN(C)C)c2c1[nH]c1ccccc12	1.14	3.66
CNC[C@H](O)c1ccc(O)c(O)c1	-1.71	x
COc1ccc(OC)c(S(=O)(=O)n2nc(C)c(S(=O)(=O)N3CCCCC3)c2C)c1	x	1.42
Nc1cc2c(=O)c3cc(Cl)cc(Cl)c3[nH]c2c2c1C(=O)c1ccccc1C2=O	10.1*	x
N#CC1=C2SCN(Cc3ccco3)CN2C(=O)CC1c1cccc(F)c1 (stereo not given)	0.33	-1.24
CCc1ccc2occ(CC(=O)N(Cc3ccc(C(C)C)cc3)C3CCS(=O)(=O)C3)c2c1 (stereo not given)	-2.93	0.62
Cc1cccc(OCc2nnc3sc(-c4ccncc4)nn23)c1	-0.44	2.16
N#CC1=C2N=C(N)c3ccccc3N2C2=C(C(=O)CCC2)C1c1c(F)cccc1Cl (stereo not given)	9.3*	-6.63
O=C(CSc1ccc(-c2cccs2)nn1)N1CCN(c2ccccc2)CC1	x	-9.59
COCCCNC(=O)CCC(=O)N1CCCn2nc(C)cc21	x	2.29
Cc1ccc2nc(NC3=NCN(C(C)C)CN3)nc(C)c2c1	8.12*	-1.03
CCOc1ccc2nc(NC(=O)Nc3cc(Cl)c(OC)cc3OC)sc2c1	-2.26	1.33
COc1cc(/C=C/C(=O)CC(=O)/C=C/c2ccc(O)c(OC)c2)ccc1O	x	15.1*
NC(=O)CSc1nc(-c2ccccc2)nc2c1Cc1c(ccc3ccccc13)O2	-1.3	3.07
CSc1sc(C(=O)NNC(=O)Nc2ccc(Cl)cc2)c2c1C1(CCC2)SCCS1	-1.46	x
CCN1CCN(C(=O)C2=CC(c3cccs3)=NS(=O)(=O)N2C)CC1	-1.78	1.17
COc1ccc(O)c(-c2nc3c(c(=O)[nH]2)Cc2c(CO)cnc(C)c2O3)c1	2.02	10.8*
CCCCn1c(=O)[nH]c2nc3cc(NC(=O)CC)ccc3nc2c1=O	-0.64	-0.75
Cc1ccc(S(=O)(=O)/N=C2\C=C(n3cnc4ccccc43)C(=O)c3ccccc32)cc1	17.3*	x
C=CCSc1nc2c(cc1C#N)C(=O)CC(C)(C)C2	-2.38	x
SMILES	CDC25B CDK2 inh	TAR Tat displ
CCc1ccc(C(c2ccc(CC)o2)c2cc3c(cc2[N+](=O)[O-])OCCO3)o1	4.4*	x
COc1ccc(NC(=O)OCc2ccc(F)cc2)cc1-n1cnnn1	x	1.6
COc1ccc(-c2cc3c4c(C)n(C)c(C)c4c(C)nn3c2)cc1	1.96	11.1*
Fc1ccccc1NCc1ccc2nccnc2c1	x	-0.2
COc1ccc(-c2coc3cc(O)ccc3c2=O)c(O)c1O	x	22.7*
CC1CCCC(C)N1C(=O)C1=CC(c2ccc3c(c2)OCO3)=NS(=O)(=O)N1C (stereo not given)	-2.75	2.2
CCC1CCCCN1CCCNC(=O)C1CCCN(S(=O)(=O)N2CC(C)CC(C)C2)C1 (stereo not given)	x	1.33
CC1CCN(CCNC(=O)C2CCN(c3ncnc4c3nc3n4CCCCC3)CC2)CC1	x	1.25
COc1cc2nc(N3CCCN(C)CC3)nc(NC3CCN(Cc4ccccc4)CC3)c2cc1OC	0.41	5.11*
Cc1nnc2c(Oc3ccc(Cl)cc3)nc3ccccc3n12	15.7*	0.92
O=C(Nc1sc2c(c1C(=O)NCc1cccnc1)CCCC2)c1csnn1	-0.4	1.34
CC(C)Cc1ccc2c(C(=O)c3ccc(Br)cc3)c(N)sc2n1	-0.16	x
Cc1ccc(C2CC(=O)N3CN(C(C)c4ccccc4)CSC3=C2C#N)cc1 (stereo not given)	5.01*	1.23
Cn1c(SCC(=O)Nc2ccccc2)nnc1-c1ccco1	-2.21	x
CCN(CC)c1ccc(NC(=O)CSc2ccsc2[N+](=O)[O-])c(C)c1	3.83	11.7*
CC12CN3CC(c4ccccc4)(CN(C1)C3c1ccccc1O)C2=O (stereo not given)	-0.68	-1.3
CCN1C(C(=O)OC)=C(OC(=O)Cc2ccccc2)c2ccccc2S1(=O)=O	-1.67	-0.44
COc1ccc(NC(=O)C(C)Sc2nnc(Cc3c(C)nc4ccccn4c3=O)n2C)cc1 (stereo not given)	16*	-0.14
COc1ccc(C(=O)Cn2c3ccccc3n3nc(-c4ccco4)nc23)cc1OC	-1.21	0.31
Cc1cc(NCc2ccc3c(c2)OCO3)n2nc(-c3ccco3)nc2n1	x	-1.27
S=C(Nc1ccc2nc3c4ccccc4c4ccccc4c3nc2c1)N1CCOCC1	-0.55	x
CC(C)CCNc1nc(Nc2ccc(Cl)cc2)c2cnn(C)c2n1	x	0.69
